Reference: the supplement of paper PMC11732987, “Enantioselective OTUD7B fragment discovery through chemoproteomics screening and high-throughput optimisation” (Communications Chemistry, 2025)

Legend:
Assay in all cases: log2 ratio of Biotin-Ahx-Ub-VS probe labelling (fragment/DMSO); higher = less target engagement (more negative = stronger competition), active = hit call of the paper (q ≤ 0.05, log2 ratio ≤ -1)
Conditions in all cases: compound concentration: 200 uM; treatment time: 3 h
[1] = molecular target: USP9X (UniProt Q93008)
Method in brief: (§1)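 HEK293T lysate (495 µg per sample, in Tris/CHAPS/IGEPAL buffer with protease inhibitors) was exposed in triplicate for 3 h to fragment at 200 µM or to vehicle, then to Biotin-Ahx-Ub-VS at 0.5 µM final for 1 h. Labelled DUBs were enriched on NeutrAvidin, digested with LysC and trypsin, and analysed by diaPASEF LC-MS/MS. Spectronaut label-free quantities were normalised to the global median, and values are average log2 ratios of fragment over vehicle from an unpaired t-test. Only proteins with ≥2 unique peptides were used.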

[2] = molecular target: UniProt O00487
Method in brief: as §1

[3] = molecular target: UniProt O00507
Method in brief: as §1

[4] = molecular target: UniProt P51784
Method in brief: as §1

[5] = molecular target: T1, UniProt Q5T2D3
T1 sequence (whole entry): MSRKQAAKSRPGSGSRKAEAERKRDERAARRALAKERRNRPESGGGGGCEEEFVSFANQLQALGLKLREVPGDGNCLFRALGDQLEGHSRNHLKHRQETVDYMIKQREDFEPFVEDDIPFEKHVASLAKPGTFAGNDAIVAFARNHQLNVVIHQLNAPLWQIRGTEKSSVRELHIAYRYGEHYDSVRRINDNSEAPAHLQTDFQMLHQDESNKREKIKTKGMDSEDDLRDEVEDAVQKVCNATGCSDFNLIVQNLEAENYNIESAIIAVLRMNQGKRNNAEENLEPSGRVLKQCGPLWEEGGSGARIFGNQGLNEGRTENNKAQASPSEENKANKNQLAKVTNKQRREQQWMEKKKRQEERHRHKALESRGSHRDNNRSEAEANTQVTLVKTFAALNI
Method in brief: as §1

[6] = molecular target: T2, UniProt Q8TE49
T2 sequence (whole entry): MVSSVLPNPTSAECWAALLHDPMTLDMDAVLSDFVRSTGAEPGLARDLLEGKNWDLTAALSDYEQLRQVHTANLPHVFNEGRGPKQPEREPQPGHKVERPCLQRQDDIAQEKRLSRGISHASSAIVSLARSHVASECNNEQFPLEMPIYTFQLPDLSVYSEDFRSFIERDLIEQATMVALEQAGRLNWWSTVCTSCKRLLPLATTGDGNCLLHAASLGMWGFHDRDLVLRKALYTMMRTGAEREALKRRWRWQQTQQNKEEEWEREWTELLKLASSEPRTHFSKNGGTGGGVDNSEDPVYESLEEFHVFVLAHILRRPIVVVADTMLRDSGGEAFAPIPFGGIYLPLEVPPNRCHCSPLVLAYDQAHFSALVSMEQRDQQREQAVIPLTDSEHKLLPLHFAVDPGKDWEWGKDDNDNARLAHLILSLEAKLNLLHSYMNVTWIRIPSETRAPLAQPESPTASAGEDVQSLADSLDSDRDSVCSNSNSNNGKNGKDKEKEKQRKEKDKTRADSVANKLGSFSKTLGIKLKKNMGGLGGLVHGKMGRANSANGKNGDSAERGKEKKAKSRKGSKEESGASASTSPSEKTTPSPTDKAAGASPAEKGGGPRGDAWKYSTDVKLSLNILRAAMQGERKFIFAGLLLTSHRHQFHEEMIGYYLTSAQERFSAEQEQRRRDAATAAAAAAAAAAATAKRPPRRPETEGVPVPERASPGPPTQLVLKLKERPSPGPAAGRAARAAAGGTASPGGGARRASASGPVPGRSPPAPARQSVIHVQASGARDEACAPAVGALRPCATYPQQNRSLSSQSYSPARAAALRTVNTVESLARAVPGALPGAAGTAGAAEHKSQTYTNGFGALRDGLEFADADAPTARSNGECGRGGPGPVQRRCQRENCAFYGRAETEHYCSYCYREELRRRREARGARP
Method in brief: as §1

[7] = molecular target: T3, UniProt Q9P2H5
T3 sequence (whole entry): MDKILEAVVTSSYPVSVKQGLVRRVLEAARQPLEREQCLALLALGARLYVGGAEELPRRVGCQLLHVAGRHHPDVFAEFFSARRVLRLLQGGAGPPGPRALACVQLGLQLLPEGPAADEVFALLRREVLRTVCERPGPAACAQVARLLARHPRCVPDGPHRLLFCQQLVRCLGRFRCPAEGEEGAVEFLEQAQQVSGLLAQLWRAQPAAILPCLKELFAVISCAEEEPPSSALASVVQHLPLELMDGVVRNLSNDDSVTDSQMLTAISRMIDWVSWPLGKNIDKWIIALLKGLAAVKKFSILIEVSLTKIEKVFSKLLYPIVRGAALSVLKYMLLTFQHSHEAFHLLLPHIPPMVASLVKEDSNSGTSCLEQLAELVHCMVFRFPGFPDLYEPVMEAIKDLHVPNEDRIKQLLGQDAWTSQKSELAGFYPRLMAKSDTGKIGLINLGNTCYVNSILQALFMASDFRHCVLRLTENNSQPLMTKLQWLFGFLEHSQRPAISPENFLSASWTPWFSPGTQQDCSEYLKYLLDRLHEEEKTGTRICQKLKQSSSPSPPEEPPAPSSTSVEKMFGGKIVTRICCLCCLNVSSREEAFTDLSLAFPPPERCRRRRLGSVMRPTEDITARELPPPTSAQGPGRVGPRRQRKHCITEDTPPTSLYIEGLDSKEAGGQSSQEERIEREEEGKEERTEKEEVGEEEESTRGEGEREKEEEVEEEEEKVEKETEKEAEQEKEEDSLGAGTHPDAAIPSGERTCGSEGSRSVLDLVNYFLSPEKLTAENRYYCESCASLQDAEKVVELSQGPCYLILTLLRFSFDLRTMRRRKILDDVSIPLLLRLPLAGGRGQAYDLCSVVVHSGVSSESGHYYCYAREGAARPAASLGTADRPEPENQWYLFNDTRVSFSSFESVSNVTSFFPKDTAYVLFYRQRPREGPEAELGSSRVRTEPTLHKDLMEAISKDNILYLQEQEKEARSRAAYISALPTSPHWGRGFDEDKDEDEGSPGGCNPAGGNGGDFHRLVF
Method in brief: as §1

[8] = molecular target: T4, UniProt Q9UGI0
T4 sequence (whole entry): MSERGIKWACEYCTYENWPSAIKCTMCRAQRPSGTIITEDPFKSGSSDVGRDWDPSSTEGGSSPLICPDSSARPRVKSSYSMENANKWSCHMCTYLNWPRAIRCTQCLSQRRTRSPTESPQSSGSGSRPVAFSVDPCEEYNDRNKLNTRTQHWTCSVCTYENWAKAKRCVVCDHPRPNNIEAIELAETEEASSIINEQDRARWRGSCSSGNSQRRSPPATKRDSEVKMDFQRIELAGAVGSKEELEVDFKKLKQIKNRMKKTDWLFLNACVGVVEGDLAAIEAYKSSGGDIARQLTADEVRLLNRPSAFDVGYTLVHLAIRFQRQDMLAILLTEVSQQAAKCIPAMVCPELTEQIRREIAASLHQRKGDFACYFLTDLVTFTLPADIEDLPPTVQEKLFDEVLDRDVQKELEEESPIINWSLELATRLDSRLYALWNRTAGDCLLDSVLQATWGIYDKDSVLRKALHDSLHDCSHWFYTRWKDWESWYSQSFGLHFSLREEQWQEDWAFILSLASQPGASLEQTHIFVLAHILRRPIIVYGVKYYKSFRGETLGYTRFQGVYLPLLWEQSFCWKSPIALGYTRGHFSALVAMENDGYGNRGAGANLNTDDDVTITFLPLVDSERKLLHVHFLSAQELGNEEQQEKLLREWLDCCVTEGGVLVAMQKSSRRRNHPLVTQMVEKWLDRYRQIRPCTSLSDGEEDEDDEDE
Method in brief: as §1

[9] = molecular target: T5, YOD1 (UniProt Q5VVQ6)
T5 sequence (whole entry): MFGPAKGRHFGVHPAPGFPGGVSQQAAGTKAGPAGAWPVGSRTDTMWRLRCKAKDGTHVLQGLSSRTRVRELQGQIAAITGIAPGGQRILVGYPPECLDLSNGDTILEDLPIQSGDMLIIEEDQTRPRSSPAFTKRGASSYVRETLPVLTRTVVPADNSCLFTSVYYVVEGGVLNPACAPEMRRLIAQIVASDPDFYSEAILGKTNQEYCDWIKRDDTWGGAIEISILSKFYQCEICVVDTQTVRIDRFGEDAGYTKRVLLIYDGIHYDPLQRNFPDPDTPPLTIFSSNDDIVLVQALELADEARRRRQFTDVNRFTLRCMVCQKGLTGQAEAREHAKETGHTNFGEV
Method in brief: as §1

Measured: log2 ratio of Biotin-Ahx-Ub-VS probe labelling

Chain of UniProt P51784 (P51784 whole entry): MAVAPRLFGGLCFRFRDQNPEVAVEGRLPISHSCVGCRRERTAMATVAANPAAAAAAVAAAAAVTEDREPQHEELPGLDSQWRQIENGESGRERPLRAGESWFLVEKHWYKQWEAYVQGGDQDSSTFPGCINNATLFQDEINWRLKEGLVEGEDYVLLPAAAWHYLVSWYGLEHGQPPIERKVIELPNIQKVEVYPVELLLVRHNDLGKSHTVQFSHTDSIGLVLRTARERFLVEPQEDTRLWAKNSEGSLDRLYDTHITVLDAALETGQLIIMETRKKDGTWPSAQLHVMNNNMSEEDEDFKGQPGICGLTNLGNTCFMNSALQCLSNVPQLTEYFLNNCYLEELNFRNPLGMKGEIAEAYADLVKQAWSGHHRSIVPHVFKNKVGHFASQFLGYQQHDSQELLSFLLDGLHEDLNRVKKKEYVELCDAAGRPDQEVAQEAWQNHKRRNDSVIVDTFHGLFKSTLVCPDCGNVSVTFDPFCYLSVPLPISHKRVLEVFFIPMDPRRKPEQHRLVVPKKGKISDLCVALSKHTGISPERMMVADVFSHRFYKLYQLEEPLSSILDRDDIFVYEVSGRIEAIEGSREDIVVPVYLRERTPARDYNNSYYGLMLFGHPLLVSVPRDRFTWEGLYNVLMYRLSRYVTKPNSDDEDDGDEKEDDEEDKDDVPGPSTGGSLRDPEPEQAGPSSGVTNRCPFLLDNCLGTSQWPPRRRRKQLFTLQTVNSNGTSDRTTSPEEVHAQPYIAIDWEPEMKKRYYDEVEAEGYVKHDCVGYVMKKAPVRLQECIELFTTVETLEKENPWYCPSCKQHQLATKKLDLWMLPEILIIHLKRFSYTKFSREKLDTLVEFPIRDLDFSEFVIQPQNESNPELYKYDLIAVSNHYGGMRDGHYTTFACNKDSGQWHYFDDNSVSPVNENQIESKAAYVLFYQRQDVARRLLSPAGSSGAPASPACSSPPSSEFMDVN
Chain of USP9X (Q93008 whole entry, the tested form may be a part): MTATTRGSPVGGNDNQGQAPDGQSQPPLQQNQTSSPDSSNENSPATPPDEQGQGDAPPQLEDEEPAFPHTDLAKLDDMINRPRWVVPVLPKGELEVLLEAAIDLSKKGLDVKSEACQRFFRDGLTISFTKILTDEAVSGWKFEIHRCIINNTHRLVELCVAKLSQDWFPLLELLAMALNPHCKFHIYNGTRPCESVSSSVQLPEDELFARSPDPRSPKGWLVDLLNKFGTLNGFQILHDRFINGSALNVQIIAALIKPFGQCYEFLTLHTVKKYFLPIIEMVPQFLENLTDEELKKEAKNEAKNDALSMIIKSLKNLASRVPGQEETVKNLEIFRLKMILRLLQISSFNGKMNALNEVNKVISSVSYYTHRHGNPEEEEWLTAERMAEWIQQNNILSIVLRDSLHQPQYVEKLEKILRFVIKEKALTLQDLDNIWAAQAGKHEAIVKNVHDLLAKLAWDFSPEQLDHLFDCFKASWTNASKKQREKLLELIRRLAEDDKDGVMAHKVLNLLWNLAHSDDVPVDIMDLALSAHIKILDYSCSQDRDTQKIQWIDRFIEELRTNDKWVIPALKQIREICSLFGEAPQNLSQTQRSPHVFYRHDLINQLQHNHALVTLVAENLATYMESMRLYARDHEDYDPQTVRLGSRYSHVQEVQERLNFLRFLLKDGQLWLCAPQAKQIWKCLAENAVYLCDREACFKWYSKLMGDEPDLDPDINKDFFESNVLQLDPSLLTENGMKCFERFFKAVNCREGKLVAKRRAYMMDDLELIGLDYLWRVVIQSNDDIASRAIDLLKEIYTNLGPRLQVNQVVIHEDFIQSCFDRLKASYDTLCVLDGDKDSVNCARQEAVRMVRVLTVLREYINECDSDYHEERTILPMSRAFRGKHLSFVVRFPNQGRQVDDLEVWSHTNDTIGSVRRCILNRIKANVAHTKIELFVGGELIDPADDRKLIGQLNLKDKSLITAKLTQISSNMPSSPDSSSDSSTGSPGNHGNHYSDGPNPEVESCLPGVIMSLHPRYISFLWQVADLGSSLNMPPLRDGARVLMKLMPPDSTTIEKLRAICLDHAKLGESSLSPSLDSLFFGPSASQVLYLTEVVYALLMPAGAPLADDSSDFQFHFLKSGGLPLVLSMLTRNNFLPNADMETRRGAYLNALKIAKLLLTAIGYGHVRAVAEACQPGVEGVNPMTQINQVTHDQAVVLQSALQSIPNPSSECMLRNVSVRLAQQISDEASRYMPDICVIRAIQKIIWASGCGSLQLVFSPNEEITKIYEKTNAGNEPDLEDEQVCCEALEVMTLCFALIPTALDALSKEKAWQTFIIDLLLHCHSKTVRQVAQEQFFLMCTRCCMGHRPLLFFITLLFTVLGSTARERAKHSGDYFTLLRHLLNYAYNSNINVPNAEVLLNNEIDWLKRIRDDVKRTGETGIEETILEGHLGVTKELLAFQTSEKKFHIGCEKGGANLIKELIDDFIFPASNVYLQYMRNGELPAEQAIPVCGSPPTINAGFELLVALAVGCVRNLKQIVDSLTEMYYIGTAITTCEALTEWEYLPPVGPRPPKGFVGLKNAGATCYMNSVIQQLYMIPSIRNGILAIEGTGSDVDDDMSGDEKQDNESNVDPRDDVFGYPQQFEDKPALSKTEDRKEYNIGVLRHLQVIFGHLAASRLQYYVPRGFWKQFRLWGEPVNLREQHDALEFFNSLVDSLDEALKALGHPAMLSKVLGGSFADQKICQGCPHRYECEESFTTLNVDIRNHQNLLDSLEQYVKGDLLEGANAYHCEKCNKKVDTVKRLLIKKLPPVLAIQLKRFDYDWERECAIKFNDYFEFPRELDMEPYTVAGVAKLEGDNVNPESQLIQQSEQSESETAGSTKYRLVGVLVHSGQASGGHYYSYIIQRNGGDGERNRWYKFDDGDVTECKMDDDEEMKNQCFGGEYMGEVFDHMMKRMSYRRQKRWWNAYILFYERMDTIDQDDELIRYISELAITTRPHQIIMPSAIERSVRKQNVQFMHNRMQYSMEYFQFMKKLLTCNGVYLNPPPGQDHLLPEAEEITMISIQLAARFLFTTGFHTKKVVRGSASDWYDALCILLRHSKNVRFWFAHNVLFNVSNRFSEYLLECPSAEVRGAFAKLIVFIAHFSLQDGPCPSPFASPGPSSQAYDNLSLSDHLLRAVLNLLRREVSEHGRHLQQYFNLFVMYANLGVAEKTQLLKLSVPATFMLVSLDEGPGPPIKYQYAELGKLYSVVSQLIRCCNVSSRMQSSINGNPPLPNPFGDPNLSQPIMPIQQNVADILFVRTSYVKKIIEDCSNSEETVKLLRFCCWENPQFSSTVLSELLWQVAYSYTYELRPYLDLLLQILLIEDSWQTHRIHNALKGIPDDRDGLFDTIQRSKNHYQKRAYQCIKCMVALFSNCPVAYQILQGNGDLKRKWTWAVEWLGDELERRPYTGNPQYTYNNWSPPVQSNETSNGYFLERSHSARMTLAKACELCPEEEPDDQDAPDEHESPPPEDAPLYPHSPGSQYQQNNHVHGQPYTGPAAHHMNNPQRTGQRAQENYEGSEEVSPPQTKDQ
Chain of UniProt O00487 (O00487 whole entry): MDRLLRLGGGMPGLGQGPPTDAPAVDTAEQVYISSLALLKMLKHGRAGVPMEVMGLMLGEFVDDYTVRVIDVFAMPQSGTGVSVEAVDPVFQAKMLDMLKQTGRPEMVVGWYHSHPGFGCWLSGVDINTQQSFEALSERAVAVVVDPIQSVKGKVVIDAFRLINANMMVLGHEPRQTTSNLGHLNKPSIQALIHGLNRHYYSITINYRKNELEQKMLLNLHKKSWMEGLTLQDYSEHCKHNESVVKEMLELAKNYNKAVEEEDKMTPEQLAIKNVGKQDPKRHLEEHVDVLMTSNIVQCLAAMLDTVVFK

O=C(CCl)N1CCc2ccccc2C(O)C1 (centres undefined)
inactive: [1] -0.333 | [2] -0.0272 | [3] -0.255 | [4] -0.0328 | [5] -0.418 | [6] -0.836 | [7] 0.153 | [9] -0.325
active: [8] -1.86
